Measurements reported in the supplement of paper PMC10849652.
Of roughly 8,800 targets only a part is listed; those with a hit were picked by preference. About 0.5% of all pairs of compound and target were hits. Unmarked numbers belong to inactive results.

Chain of UniProt Q9Y448 (Q9Y448 whole entry, looked up): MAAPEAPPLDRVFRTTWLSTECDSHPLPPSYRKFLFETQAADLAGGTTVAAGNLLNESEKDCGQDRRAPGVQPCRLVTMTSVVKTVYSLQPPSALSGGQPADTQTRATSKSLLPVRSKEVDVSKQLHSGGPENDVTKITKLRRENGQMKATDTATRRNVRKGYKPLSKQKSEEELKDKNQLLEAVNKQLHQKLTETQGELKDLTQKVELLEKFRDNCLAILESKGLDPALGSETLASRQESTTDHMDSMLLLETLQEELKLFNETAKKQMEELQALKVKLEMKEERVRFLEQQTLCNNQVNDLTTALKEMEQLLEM
Chain of UniProt Q16644 (Q16644 whole entry, looked up): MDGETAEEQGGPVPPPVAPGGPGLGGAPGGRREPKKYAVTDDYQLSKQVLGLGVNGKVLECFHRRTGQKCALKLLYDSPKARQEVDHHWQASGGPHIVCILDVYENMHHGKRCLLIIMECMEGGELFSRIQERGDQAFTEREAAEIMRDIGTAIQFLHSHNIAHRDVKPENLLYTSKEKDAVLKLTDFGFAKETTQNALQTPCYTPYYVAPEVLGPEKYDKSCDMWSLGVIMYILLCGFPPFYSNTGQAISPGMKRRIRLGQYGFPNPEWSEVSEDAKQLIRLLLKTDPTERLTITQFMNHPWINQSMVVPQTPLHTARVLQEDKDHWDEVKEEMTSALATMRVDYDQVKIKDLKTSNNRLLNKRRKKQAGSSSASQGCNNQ
Chain of UniProt Q9BQ69 (Q9BQ69 whole entry, looked up): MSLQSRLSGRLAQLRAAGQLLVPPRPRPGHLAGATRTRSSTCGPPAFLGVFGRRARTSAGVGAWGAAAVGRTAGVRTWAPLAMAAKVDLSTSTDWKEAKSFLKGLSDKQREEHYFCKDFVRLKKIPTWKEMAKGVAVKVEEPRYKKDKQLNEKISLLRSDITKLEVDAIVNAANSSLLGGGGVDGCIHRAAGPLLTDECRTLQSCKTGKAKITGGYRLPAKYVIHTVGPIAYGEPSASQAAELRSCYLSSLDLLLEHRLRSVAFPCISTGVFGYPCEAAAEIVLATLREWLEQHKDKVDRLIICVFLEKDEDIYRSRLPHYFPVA
Chain of UniProt Q07866 (Q07866 whole entry, looked up): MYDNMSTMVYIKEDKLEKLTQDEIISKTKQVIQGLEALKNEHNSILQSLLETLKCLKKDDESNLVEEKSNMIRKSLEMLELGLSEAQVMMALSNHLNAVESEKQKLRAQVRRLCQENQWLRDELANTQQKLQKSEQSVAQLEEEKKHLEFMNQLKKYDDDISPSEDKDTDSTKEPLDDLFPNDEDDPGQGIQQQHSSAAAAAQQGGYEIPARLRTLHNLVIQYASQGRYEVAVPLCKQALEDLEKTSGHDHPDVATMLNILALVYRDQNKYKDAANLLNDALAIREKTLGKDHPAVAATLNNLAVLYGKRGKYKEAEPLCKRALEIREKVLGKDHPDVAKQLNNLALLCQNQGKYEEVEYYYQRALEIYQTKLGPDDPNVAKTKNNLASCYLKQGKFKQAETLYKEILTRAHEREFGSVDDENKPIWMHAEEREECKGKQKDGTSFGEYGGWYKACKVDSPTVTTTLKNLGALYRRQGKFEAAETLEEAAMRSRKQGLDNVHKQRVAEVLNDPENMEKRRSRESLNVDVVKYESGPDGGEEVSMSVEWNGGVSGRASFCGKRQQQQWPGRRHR
Chain of UniProt Q9BVC4 (Q9BVC4 whole entry, looked up): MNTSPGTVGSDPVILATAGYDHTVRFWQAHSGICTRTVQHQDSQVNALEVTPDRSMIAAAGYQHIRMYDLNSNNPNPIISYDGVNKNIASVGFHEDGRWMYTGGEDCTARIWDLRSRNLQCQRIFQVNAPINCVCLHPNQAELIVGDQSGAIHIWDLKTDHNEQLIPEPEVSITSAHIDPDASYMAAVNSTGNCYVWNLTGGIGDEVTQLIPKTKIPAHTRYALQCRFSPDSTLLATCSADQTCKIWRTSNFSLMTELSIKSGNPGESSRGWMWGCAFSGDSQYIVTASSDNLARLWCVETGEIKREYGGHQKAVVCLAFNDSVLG
Chain of UniProt Q7Z4S6 (Q7Z4S6 whole entry, looked up): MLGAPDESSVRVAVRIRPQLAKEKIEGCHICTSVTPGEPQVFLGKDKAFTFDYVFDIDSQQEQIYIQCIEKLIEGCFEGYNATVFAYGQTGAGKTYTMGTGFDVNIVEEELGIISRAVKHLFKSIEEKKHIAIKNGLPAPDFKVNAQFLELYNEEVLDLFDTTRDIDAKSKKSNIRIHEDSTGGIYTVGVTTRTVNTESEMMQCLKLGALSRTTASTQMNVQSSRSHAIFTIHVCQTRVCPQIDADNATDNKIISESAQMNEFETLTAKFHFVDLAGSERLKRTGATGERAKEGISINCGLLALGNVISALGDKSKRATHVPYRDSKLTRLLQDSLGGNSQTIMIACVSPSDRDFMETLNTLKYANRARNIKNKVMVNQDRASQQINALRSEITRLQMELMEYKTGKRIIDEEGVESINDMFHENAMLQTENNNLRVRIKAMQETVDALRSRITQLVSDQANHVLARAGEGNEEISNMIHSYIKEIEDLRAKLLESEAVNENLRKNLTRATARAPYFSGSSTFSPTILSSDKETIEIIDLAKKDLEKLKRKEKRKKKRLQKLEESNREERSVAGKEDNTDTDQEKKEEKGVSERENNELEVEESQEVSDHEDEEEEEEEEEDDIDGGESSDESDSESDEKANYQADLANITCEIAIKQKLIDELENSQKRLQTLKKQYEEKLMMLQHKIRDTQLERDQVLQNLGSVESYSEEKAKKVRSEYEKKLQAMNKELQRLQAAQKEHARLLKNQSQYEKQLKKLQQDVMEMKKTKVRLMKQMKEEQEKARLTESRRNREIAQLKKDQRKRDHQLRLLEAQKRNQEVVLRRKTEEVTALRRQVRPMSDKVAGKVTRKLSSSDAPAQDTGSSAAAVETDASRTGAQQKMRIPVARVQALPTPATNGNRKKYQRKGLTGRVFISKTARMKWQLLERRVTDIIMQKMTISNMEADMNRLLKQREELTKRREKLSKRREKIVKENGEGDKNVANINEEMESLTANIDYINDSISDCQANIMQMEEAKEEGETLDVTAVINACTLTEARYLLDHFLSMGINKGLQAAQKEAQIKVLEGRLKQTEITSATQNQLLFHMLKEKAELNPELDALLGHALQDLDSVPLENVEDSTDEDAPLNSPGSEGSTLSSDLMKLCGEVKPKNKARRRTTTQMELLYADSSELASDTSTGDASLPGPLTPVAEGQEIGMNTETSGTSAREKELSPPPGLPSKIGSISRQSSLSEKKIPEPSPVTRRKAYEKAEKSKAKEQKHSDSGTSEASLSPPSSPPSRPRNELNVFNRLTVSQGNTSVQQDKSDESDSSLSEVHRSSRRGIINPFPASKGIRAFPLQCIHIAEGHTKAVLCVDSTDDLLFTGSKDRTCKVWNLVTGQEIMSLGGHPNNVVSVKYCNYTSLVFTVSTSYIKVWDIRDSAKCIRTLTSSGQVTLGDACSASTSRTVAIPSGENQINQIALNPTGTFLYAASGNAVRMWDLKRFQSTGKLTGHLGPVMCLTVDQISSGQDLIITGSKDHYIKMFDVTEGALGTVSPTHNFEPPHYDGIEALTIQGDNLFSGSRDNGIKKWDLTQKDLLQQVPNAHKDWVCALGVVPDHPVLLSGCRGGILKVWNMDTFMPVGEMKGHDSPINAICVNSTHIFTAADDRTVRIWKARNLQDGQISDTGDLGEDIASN
Chain of UniProt Q99661 (Q99661 whole entry, looked up): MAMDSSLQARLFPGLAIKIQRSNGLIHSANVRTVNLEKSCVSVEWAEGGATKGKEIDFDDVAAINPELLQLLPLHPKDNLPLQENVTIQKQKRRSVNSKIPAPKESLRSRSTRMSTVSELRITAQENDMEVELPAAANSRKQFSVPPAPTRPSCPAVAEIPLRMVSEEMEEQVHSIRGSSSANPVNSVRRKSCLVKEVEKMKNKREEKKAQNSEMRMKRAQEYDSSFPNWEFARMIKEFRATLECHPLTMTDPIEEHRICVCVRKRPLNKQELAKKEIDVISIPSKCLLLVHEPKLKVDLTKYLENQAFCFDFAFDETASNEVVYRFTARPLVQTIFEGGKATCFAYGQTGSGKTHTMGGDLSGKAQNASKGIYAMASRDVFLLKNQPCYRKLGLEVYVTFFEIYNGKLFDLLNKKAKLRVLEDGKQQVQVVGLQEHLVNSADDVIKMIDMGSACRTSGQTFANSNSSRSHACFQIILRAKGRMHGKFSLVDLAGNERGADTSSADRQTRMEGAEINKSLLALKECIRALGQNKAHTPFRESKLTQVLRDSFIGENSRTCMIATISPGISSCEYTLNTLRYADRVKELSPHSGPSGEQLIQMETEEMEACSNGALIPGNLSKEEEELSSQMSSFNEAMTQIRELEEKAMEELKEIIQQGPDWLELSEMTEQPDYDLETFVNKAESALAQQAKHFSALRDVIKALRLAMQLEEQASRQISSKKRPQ
Chain of UniProt Q9NX58 (Q9NX58 whole entry, looked up): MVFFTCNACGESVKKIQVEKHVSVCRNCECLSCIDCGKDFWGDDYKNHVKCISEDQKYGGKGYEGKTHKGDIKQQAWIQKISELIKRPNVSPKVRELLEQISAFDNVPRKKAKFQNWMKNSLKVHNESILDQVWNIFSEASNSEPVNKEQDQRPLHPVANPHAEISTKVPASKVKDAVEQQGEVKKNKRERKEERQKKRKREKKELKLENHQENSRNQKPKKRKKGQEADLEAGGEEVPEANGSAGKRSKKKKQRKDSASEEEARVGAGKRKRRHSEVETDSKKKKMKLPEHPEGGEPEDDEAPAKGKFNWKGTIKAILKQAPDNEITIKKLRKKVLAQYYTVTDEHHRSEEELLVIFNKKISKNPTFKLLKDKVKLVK
Chain of UniProt Q68D91 (Q68D91 whole entry, looked up): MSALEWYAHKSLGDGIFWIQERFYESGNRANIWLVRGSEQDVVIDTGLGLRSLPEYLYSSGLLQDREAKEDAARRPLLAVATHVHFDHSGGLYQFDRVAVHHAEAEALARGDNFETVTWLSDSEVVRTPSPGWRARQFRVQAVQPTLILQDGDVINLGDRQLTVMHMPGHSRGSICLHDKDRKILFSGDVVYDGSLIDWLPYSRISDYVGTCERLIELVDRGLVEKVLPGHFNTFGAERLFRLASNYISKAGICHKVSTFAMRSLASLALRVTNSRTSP

What follows are targets tested with CC(C)C1=C2N=C(C=C(N2N=C1)NCC3=CC=CC=C3)NCCCCCCN (assay: log2 fold change, soluble protein after heating vs DMSO (PISA); higher = thermal stabilisation; K562 lysate, 10 uM; active = over 0.2 and 3.5 SD of the protein, either way, in both replicates (recomputed)).
Method in brief: (§1)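 K562 pellets were dounce-homogenised in PBS pH 7.4 containing 1 mM MgCl2, and the crude extract, at 1 mg/mL protein, was exposed to 10 μM compound for 30 min. Aliquots were heated for 3 min across 48°C-58°C, pooled, brought to 0.5% NP-40 at 4°C and spun at 21,000xg for 90 min, with the supernatant taken as soluble protein. TMTpro 16plex LC-MS/MS with equalised channel sums quantified that protein. Values are log-two fold changes in thermal stability relative to solvent controls, taken from duplicates.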
In the case of MAP1S (UniProt Q66K74), the log2 fold change is reported as -0.005.
MON2 isoform 5 (UniProt Q7Z3U7) gave a log2 fold change of -0.02.
With LRPPRC (UniProt P42704) the log2 fold change was 0.018.
LBR (UniProt Q14739) gave a log2 fold change of -0.029.
MAPK14 (UniProt Q16539) was tested, and the log2 fold change was -0.06.
MLST8 (UniProt Q9BVC4) showed a log2 fold change of 0.063.
MMS19 isoform 8 (UniProt Q96T76) gave a log2 fold change of -0.041.
KNL1 (UniProt Q8NG31) was tested, and the log2 fold change was 0.013.
KLC1 isoform 6 (UniProt Q07866) gave a log2 fold change of 0.002.
In the case of MICU1 isoform 3 (UniProt Q9BPX6), the log2 fold change is reported as -0.02.
In the case of MOCS1 isoform 8 (UniProt Q9NZB8), the log2 fold change is reported as 0.049.
KLHL36 (UniProt Q8N4N3) gave a log2 fold change of 0.053.
MAP2K4 isoform 2 (UniProt P45985) was tested, and the log2 fold change was 0.042.
With MED17 (UniProt Q9NVC6) the log2 fold change was -0.017.
MAP2K5 (UniProt Q13163) showed a log2 fold change of -0.078.
For LRWD1 (UniProt Q9UFC0), the log2 fold change was 0.035.
Target MCMBP (UniProt Q9BTE3) has a log2 fold change of -0.009.
Target MRPL15 (UniProt Q9P015) has a log2 fold change of -0.01.
MAST4 (UniProt O15021) showed a log2 fold change of -0.032.
Target MBLAC2 (UniProt Q68D91) has a log2 fold change of 0.035.
KNSTRN (UniProt Q9Y448) showed a log2 fold change of -0.008.
Work on MAP4K4 isoform 3 (UniProt O95819) yielded a log2 fold change of 0.046.
MACROD1 (UniProt Q9BQ69) gave a log2 fold change of -0.008.
In the case of MAPK9 (UniProt P45984), the log2 fold change is reported as -0.029.
Work on LRRC40 (UniProt Q9H9A6) yielded a log2 fold change of -0.011.
MRPL10 isoform 2 (UniProt Q7Z7H8) showed a log2 fold change of -0.04.
Target MICB, A0A140T979 has a log2 fold change of -0.07.
In the case of LIG3 (UniProt P49916), the log2 fold change is reported as -0.002.
MAPKAPK3 (UniProt Q16644) gave a log2 fold change of -0.011.
KIF2C (UniProt Q99661) gave a log2 fold change of -0.014.
For LRCH3 (UniProt Q96II8), the log2 fold change was 0.015.
With LYAR (UniProt Q9NX58) the log2 fold change was 0.004.
MGST1 (UniProt P10620) gave a log2 fold change of -0.002.
Target KLC4 isoform 3 (UniProt Q9NSK0) has a log2 fold change of -0.024.
With MAPKAPK5 (UniProt Q8IW41) the log2 fold change was 0.
With MED10 (UniProt Q9BTT4) the log2 fold change was -0.019.
Work on LPIN1 isoform 7 (UniProt Q14693) yielded a log2 fold change of -0.033.
KIF21A isoform 5 (UniProt Q7Z4S6) was tested, and the log2 fold change was 0.002.
Work on MAP2K1 (UniProt Q02750) yielded a log2 fold change of 0.

Each target was assayed with CC1=C(C(CC(=O)N1)C2=CC=C(C=C2)C(F)(F)F)C(=O)NC3=C(C=C4C(=C3)C=NN4)F in the same assay as above.
Method in brief: as §1
With MAP1S (UniProt Q66K74) the log2 fold change was 0.011.
Work on MON2 isoform 5 (UniProt Q7Z3U7) yielded a log2 fold change of 0.012.
Target LRPPRC (UniProt P42704) has a log2 fold change of -0.011.
With LBR (UniProt Q14739) the log2 fold change was 0.018.
For MAPK14 (UniProt Q16539), the log2 fold change was -0.14.
MLST8 (UniProt Q9BVC4) gave a log2 fold change of -0.042.
With MMS19 isoform 8 (UniProt Q96T76) the log2 fold change was 0.006.
Work on KNL1 (UniProt Q8NG31) yielded a log2 fold change of 0.012.
In the case of KLC1 isoform 6 (UniProt Q07866), the log2 fold change is reported as -0.01.
Target MICU1 isoform 3 (UniProt Q9BPX6) has a log2 fold change of 0.
With MOCS1 isoform 8 (UniProt Q9NZB8) the log2 fold change was -0.005.
With KLHL36 (UniProt Q8N4N3) the log2 fold change was -0.008.
MAP2K4 isoform 2 (UniProt P45985) showed a log2 fold change of -0.008.
MED17 (UniProt Q9NVC6) was tested, and the log2 fold change was 0.04.
MAP2K5 (UniProt Q13163) showed a log2 fold change of -0.037.
LRWD1 (UniProt Q9UFC0) gave a log2 fold change of 0.015.
In the case of MCMBP (UniProt Q9BTE3), the log2 fold change is reported as 0.
Target MRPL15 (UniProt Q9P015) has a log2 fold change of -0.007.
Target MAST4 (UniProt O15021) has a log2 fold change of -0.075.
MBLAC2 (UniProt Q68D91) was tested, and the log2 fold change was 0.04.
Work on KNSTRN (UniProt Q9Y448) yielded a log2 fold change of 0.022.
Target MAP4K4 isoform 3 (UniProt O95819) has a log2 fold change of 0.067.
MACROD1 (UniProt Q9BQ69) showed a log2 fold change of 0.022.
Target MAPK9 (UniProt P45984) has a log2 fold change of -0.038.
Work on LRRC40 (UniProt Q9H9A6) yielded a log2 fold change of 0.015.
MRPL10 isoform 2 (UniProt Q7Z7H8) was tested, and the log2 fold change was -0.029.
For MICB, A0A140T979, the log2 fold change was -0.11.
LIG3 (UniProt P49916) showed a log2 fold change of -0.018.
With MAPKAPK3 (UniProt Q16644) the log2 fold change was 0.065.
In the case of KIF2C (UniProt Q99661), the log2 fold change is reported as -0.005.
Work on LRCH3 (UniProt Q96II8) yielded a log2 fold change of -0.015.
In the case of LYAR (UniProt Q9NX58), the log2 fold change is reported as 0.03.
Target MGST1 (UniProt P10620) has a log2 fold change of 0.002.
With KLC4 isoform 3 (UniProt Q9NSK0) the log2 fold change was -0.018.
MAPKAPK5 (UniProt Q8IW41) was tested, and the log2 fold change was -0.057.
Work on MED10 (UniProt Q9BTT4) yielded a log2 fold change of -0.013.
LPIN1 isoform 7 (UniProt Q14693) showed a log2 fold change of 0.066.
With KIF21A isoform 5 (UniProt Q7Z4S6) the log2 fold change was 0.034.
MAP2K1 (UniProt Q02750) gave a log2 fold change of -0.024.
